This note sets out measurements from PubChem BioAssay (EPA / NIEHS).

The source made the active and inactive calls. The calls were made as follows: active = hit-call score of the fitted dose curve at least 0.9, where 1 is the maximum; inactive = score below 0.9.

This assay is described as follows: ATG_PXRE_CIS: Attagene CIS-FACTORIAL HepG2 Assay for human Pregnane X Receptor Element (PXRE) (AID 2282957). The note with it: HepG2 Attagene CIS-FACTORIAL PXRE reporter, mRNA; actives raise or lower the signal. The method, then:
ATG_CIS is a cell-based, multiplexed-readout assay that uses HepG2, a human liver cell line, with measurements taken at 24 hours after chemical dosing in a 24-well plate.ATG_PXRE_CIS is one of 52 assay component(s) measured or calculated from the ATG_CIS assay. It is designed to make measurements of mRNA induction, a form of inducible reporter, as detected with fluorescence intensity signals by Reverse transcription polymerase chain reaction (RT-PCR) and Capillary electrophoresis technology.Data from the assay component ATG_PXRE_CIS was analyzed into 1 assay endpoint. This assay endpoint, ATG_PXRE_CIS, was analyzed with bidirectional fitting relative to DMSO as the negative control and baseline of activity. Using a type of inducible reporter, measures of mRNA for gain or loss-of-signal activity can be used to understand the reporter gene at the transcription factor-level as they relate to the gene NR1I2. Furthermore, this assay endpoint can be referred to as a primary readout, because this assay has produced multiple assay endpoints where this one serves a reporter gene function. To generalize the intended target to other relatable targets, this assay endpoint is annotated to the nuclear receptor intended target family, where the subfamily is non-steroidal.
Human liver HepG2 cells are transiently transfected with multiple reporter transcription units (MRTUs) in 6-well plates using FuGene 6 reagent (Roche; 3 ml FuGene/1 mg DNA). The MRTU constructs are regulated by a cis-regulating element (promoter). […] A major difference between the CIS and TRANS system is that in CIS activities of endogenous TFs are measured, whereas the TRANS assay evaluates changes in activities of exogenous, chimeric NR-Gal4 proteins. […] At the end of 24 hour incubation, total RNA was isolated using TriZol reagent (Invitrogen). The isolated RNA is then reverse-transcribed using oligo(dT) primer and Mo-MLV reverse transcriptase (Invitrogen) with DNAse I (Ambion) treatment for 30 min. The one-tenth of the produced cDNA was amplified by PCR using Taq DNA polymerase (Invitrogen) and two reporter sequence-specific primers. The PCR products were fluorescently labeled by primer extension with 6-arboxyfluorescein (6-FAM) 5'-labeled reporter sequence-specific primer (2 min at 95 C, 20 s at 68 C and 10 min at 72 C) and these products were digested with 5U of HpaI (New England Biolabs) for 2h at 37 C. The fragments were purified using Qiaquick PCR columns (Qiagen), analyzed on an ABI 3130xL genetic analyzer (Applied Biosystems) with peak positions identified by using a set of X-rhodamine (ROX)-labeled MapMarker1000 molecular weight standards (BioVentures). The raw capillary electrophoresis data was processed using Attagraph software (Attagene).
One may read the AC50 as the midpoint of the concentration-response curve, whichever way the signal moves. Regarding `CCCCCCCCCC[N+](C)(CCCCCCCCCC)CCC[Si](OC)(OC)OC`, the AC50 is 3.94 µM (active).
On the same count and under the same terms, the value for `CC(=O)c1ccc(S(=O)(=O)NC(=O)NC2CCCCC2)cc1` was 100 µM (active).
Same read-out and setting: next, `O=S(=O)(O)c1ccc(N=Nc2c(O)ccc3ccccc23)cc1`: 31.6 µM (active).
Turning to `Fc1ccc(Br)cc1`, the outcome was inactive.
For the compound `CC(=O)OCCc1ccccc1`, the call was inactive.
`O=C1CCCCCCCCCCCN1`: the AC50 was 8.77 µM (active).
As to `CCCCC(CC)COS(=O)(=O)O` (stereo not given), the AC50 was 62.9 µM (active).
On to `C=CC(=O)OCCCCCCCCCC`, for which the AC50 was 26.4 µM (active).
Same read-out and setting: next, `O=C(Cl)c1c(Cl)c(Cl)c(C(=O)Cl)c(Cl)c1Cl`: 27.9 µM (active); `CCc1cccc(C)c1N(C(=O)CS(=O)(=O)O)C(C)COC` (stereo not given): 29.2 µM (active); `C=CC(=O)NCOCCCC`: 36.7 µM (active).
For `CC(C)CO`, the compound was classed as inactive.
For the compound `C=C(C)C(=O)OCCOC(=O)C(=C)C`, the compound was classed as inactive.
Still for that read-out and setting: the value for `C=C(C)C1CC=C(C)CC1` (stereo not given) was “inactive”.
In the case of `CC1(C)CCC[C@]2(C)[C@H]3CC(=O)O[C@]3(C)CC[C@@H]12`, the AC50 was 3.61 µM (active).
For the compound `CC(=O)CC(=O)Nc1ccccc1C`, the compound was classed as inactive.
For `CCc1occc(=O)c1O`, the AC50 was 28.4 µM (active).
Still for that read-out and setting: the value for `C/C=C/C=C/CCCCCCCO` was 25.5 µM (active).
For the compound `CC(C)=CCl`, the compound was classed as inactive.
`CCCCNS(=O)(=O)c1ccccc1`: the AC50 was 26.7 µM (active).
For `O=C(O)CCCC(=O)O`, the result was inactive.
Consider `Cc1ccc2c(c1)CCCN2`, for which the concentration at half-maximal activity (AC50) was 65.1 µM (active).
Same read-out and setting: the value for `c1ccc(-c2nc3ccccc3[nH]2)cc1` was 27.4 µM (active).
Regarding `CCCCCCCCCCCC(=O)N(C)CC(=O)O`, the result was inactive.
Same read-out and setting: the value for `Cc1c[nH]c(=O)[nH]c1=O` was “inactive”; that for `CC(C)(CO)COC(=O)C(C)(C)CO` was “inactive”.
In the case of `CCOC(=O)OC(=O)OCC`, the call was inactive.
Take `Nc1ncnc2nc[nH]c12`: the outcome was inactive.
The same measure, in the same setting: the value for `O=C(O)CCC(=O)O` was “inactive”.
Consider `CCN1CN(CC)CN(CC)C1`, for which the AC50 is 119 µM (active).
The same measure, in the same setting: next, `C=CC(=O)OCC(C)OCC(C)OCC(C)OC(=O)C=C` (stereo not given): 2.25 µM (active); `CCCC=C(C=O)CC`: 7.92 µM (active).
With `CN(C)Cc1cc(CN(C)C)c(O)c(CN(C)C)c1`, the outcome was inactive.
Take `C[Si]1(C)O[Si](C)(C)O[Si](C)(C)O[Si](C)(C)O[Si](C)(C)O1`: the AC50 is 27.2 µM (active).
For `CCCC1CCCC(=O)O1` (stereo not given), the compound was classed as inactive.
For `CC(C)(CO)C(O)C(=O)NCCCO` (stereo not given), the compound was called inactive.
On the same count and under the same terms, the value for `Oc1ccc(-c2ccccc2)c(Cl)c1` was “inactive”; that for `CCCc1ccc(O)c(OC)c1` was “inactive”.
Still for that read-out and setting: next, `CCCCCC(=O)OCC`: “inactive”.
Consider `CCC(=O)C1CC(C(C)C)CC=C1C` (stereo not given), for which the AC50 is 4.33 µM (active).
